# Laboratory results: the supplement of paper PMC10981050
# “And” between values parts separate entries of the source, which are not always exact repeats. Identical values can stand only once. Counter-ions that a name gives are not always drawn.
# Legend:
# Assay in all cases: cell viability relative to vehicle control; higher = less cytotoxic
# Settings in all cases: 10 µM
# [1] = system: K562
# In short: (§1)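 Mutant clones made by CRISPR editing and their isogenic wild-type counterparts, from four leukaemia lines, were exposed to a single 10 µM dose of each library compound for 48 h. The supernatant was then removed and CellTiter-Glo luminescence was read. Viability was reported as percent of the on-plate vehicle control.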
# [2] = system: MARIMO
# In short: as §1
# [3] = system: MOLM14
# In short: as §1
# [4] = system: OCI-AML2
# In short: as §1
SMILES,cell viability ([1]; SRSF2 genotype: SRSF2 P95H/wt),cell viability ([1]; SRSF2 genotype: SRSF2 wt/wt) [%],cell viability ([2]; SRSF2 genotype: SRSF2 P95H/wt) [%],cell viability ([2]; SRSF2 genotype: SRSF2 wt/wt) [%],cell viability ([3]; SRSF2 genotype: SRSF2 P95H/wt) [%],cell viability ([3]; SRSF2 genotype: SRSF2 wt/wt) [%],cell viability ([4]; SRSF2 genotype: P95H/wt) [%],cell viability ([4]; SRSF2 genotype: wt/wt) [%]
Cc1ccc(/C=C2/C(=O)C3(C)CCC2C3(C)C)cc1 (configuration not stated) [4-Methylbenzylidene camphor],105% and 97.8%,96.1,90,108,95.5,104,89.4,99.7
C/C=C(/C)C(=O)O[C@H]1[C@@H](OC(=O)CC(C)C)c2c(ccc3ccc(=O)oc23)OC1(C)C [Praeruptorin E],65.9% and 77.1%,79,57.4,53.9,69.4,76.3,25.6,52.9
CC(NC(=O)Cc1cc(F)cc(F)c1)C(=O)NC(C(=O)OC(C)(C)C)c1ccccc1 (configuration not stated),98.8% and 103%,106,83.2,95.7,96.8,103,90,102
C=CC[S+]([O-])C[C@H](N)C(=O)O (some centres not stated) [Alliin],105%,107,104,96.5,114,107,102,98.2
COC(=O)[C@]12CCC(C)(C)C[C@H]1[C@H]1C(=O)C=C3[C@@]4(C)C=C(C#N)C(=O)C(C)(C)[C@@H]4CC[C@@]3(C)[C@]1(C)CC2 [Bardoxolone Methyl],2.03% and 0.75%,1.02,0.23,0.28,0.15,0.13,0.19,0.13
COc1ccc(CCc2cc(OC)c(OC)c(OC)c2)cc1O [Erianin],10.3% and 30.2%,25.3,6.09,6.67,1.16,1.16,1.03,2.9
CC(C)(O)CC(=O)NCCn1ccc2ncnc(Nc3ccc(Oc4cccc(C(F)(F)F)c4)c(Cl)c3)c21,69.4% and 63.5%,72.6,69.7,93.9,76.5,79.4,74.8,76.8
CCOC(=O)c1cccc(N)c1 [Ethyl 3-Aminobenzoate methanesulfonate],96.7% and 92.4%,85.1,87.2,96.5,88.7,96.5,94.2,90.7
CS(=O)(=O)n1cc2c(n1)CN([C@H]1CO[C@H](c3cc(F)ccc3F)[C@@H](N)C1)C2 [Omarigliptin (MK-3102)],98.3% and 102%,96.2,99.2,99.9,101,96.4,101,103
COc1nc(N)nc2c1ncn2[C@@H]1O[C@H](CO)[C@@H](O)[C@@H]1O [Nelarabine (Arranon)],98.2% and 96.9%,99.6,95.5,91.2,90.7,93.5,94.7,94.5
NC(=O)c1cccc(N)c1 [INO-1001 (3-Aminobenzamide)],96.6% and 95.7%,94.7,99.5,97.8,100,96.6,94.7,98.8
CC(=O)OCC1=C(C(=O)O)N2C(=O)[C@@H](NC(=O)CSc3ccncc3)[C@H]2SC1 [cephapirin sodium],102% and 105%,105,106,107,99.5,105,117,101
"CN1CCN2c3ncccc3Cc3ccccc3C2C1 (configuration not stated) [Mirtazapine (Remeron, Avanza)]",101% and 92.3%,88.7,93.2,96.8,92.3,97.4,95.9,96.5
Cn1c(=O)c2c(ncn2CC(O)CO)n(C)c1=O (configuration not stated) [Dyphylline (Dilor)],101% and 102%,100,94.9,105,97.8,101,95,102
O=c1[nH]cnc2c1ncn2[C@@H]1O[C@H](CO)[C@@H](O)[C@H]1O [Inosine],114% and 107%,121,102,118,99.7,111,98.3,114
CCOc1ccccc1OCCN[C@H](C)Cc1ccc(OC)c(S(N)(=O)=O)c1 [Tamsulosin hydrochloride],102% and 97.9%,98.3,96.9,107,98.5,103,92.7,104
Cc1ccc(Nc2nccc(N(C)c3ccc4c(C)n(C)nc4c3)n2)cc1S(N)(=O)=O [Pazopanib HCl],49.1% and 57.7%,51,54.5,46.3,36.4,39.8,28.3,33.9
COc1ccc2cc3[n+](cc2c1OC)CCc1cc2c(cc1-3)OCO2 [Berberine Sulfate],62.4% and 69.2%,72.4,66.7,59.5,71,75.3,49.8,46.2
COc1cc2c(Nc3ccc(NC(=O)c4ccccc4)cc3)ncnc2cc1OCCCN1CCOCC1,67.2% and 92%,79.4,62.5,72,17.9,10.3,16.4,22.1
NC[C@@](O)(c1ccc(Cl)cc1)c1ccc(-c2cn[nH]c2)cc1,34.7% and 19.4%,13,52.9,56.4,29.3,25.6,13.8,17.4

SMILES,cell viability ([1]; SRSF2 genotype: SRSF2 P95H/wt),cell viability ([1]; SRSF2 genotype: SRSF2 wt/wt) [%],cell viability ([2]; SRSF2 genotype: SRSF2 P95H/wt) [%],cell viability ([2]; SRSF2 genotype: SRSF2 wt/wt) [%],cell viability ([3]; SRSF2 genotype: SRSF2 P95H/wt) [%],cell viability ([3]; SRSF2 genotype: SRSF2 wt/wt) [%],cell viability ([4]; SRSF2 genotype: P95H/wt) [%],cell viability ([4]; SRSF2 genotype: wt/wt) [%]
COc1cc(/C=C/c2ccc(O)c(O)c2)cc(OC)c1 [3'-Hydroxypterostilbene],74% and 61.4%,67.4,29.2,39.9,21.3,10.6,44.4,44.7
O=c1c2ccccc2nc2n1CCc1c-2[nH]c2ccccc12 [Rutaecarpine (Rutecarpine)],103%,103,98.5,106,101,103,95.5,104
C=CC(=O)Nc1cccc(Oc2nc(Nc3ccc(N4CCN(C)CC4)cc3OC)ncc2Cl)c1,102% and 107%,103,85.8,98.7,57.6,84.8,92,83.9
Nc1c(CC(=O)O)cccc1C(=O)c1ccc(Br)cc1 [Bromfenac Sodium],106% and 105%,97.3,105,98.3,102,102,107,104
CCCC(=O)NCCc1csc(-c2ccc(Cl)cc2)n1 [Azoramide],86.4% and 89.4%,98.4,79.9,83.8,102,99.5,71.1,75.5
COc1ccc(C(C)=O)c(O)c1 [Paeonol (Peonol)],103% and 101%,99.5,104,97.9,102,102,98.3,91.5
N[C@@H](Cc1c[nH]c2ccc(O)cc12)C(=O)O [5-hydroxytryptophan (5-HTP)],106% and 102%,94.2,99.8,103,93.3,99.1,94.5,104
COc1cc(O)cc2c1C(=O)C[C@@H](c1ccccc1)O2 [Alpinetin],107% and 103%,96.5,101,109,109,110,102,106
C=C1C(=O)O[C@H]2[C@H]1CCC(C)=C1CC[C@@](C)(O)[C@@H]12 [Micheliolide],28.9% and 41.7%,64.4,15.9,19.8,7.9,7.02,5.22,11.1
CC1(C)C=Cc2cc(-c3coc4cc(O)ccc4c3=O)ccc2O1 [Corylin],78.5% and 85.9%,85.4,70.9,69.7,97,97.4,56.4,60.8
COc1cc2c(N3CCN(C(=O)Nc4ccc(OC(C)C)cc4)CC3)ncnc2cc1OCCCN1CCCCC1 [Tandutinib (MLN518)],86.7% and 96.2%,83.2,83.7,100,17.1,14.4,34.3,43.5
CC[C@H]1OC(=O)C[C@@H](O)[C@H](C)[C@@H](O[C@@H]2O[C@H](C)[C@@H](O)[C@H](N(C)C)[C@H]2O)[C@@H](CCN2C[C@H](C)C[C@H](C)C2)C[C@@H](C)C(=O)/C=C/C(C)=C/[C@@H]1CO[C@@H]1O[C@H](C)[C@@H](O)[C@@H](OC)[C@H]1OC [Tilmicosin],96.5% and 94.4%,99.4,95.6,106,98.5,103,93.3,105
CCOC(=O)C1=C(N)Oc2ccc(Cl)cc2C1C(C#N)C(=O)OCC (configuration not stated),85.4% and 84.9%,65.4,56.6,55.8,64.2,93.2,63.7,64.2
O=C(Nc1cc(Cl)cc(Cl)c1O)c1c(O)c(Cl)cc(Cl)c1Cl [Oxyclozanide],96% and 91.7%,97.8,97.2,108,99.1,103,102,99.9
CCCCCCCCCCCCCCCCOc1nc2ccc(C)cc2c(=O)o1 [Cetilistat],107% and 111%,108,108,108,103,108,107,108
CN(C)C/C=C/C(=O)Nc1ccc(C(=O)Nc2cccc(Nc3ncc(Cl)c(-c4c[nH]c5ccccc45)n3)c2)cc1,12.4% and 22.2%,16.8,0.73,1.23,0.23,0.21,0.37,0.63
NC(=S)N/N=C/c1ncccc1N [Triapine],75.8% and 77.5%,76.5,20.1,15.3,6.66,1.54,13.1,15.1
Cc1cc(O)c(-c2ccc([C@@H](C)CN)cc2)c2c1[nH]c(=O)c1sccc12 [OTS514 hydrochloride],19.6% and 29.6%,21.7,3.37,1.35,0.27,0.16,0.39,8.87
CN1C(N)=N[C@](C)(c2cc(NC(=O)c3ccc(F)cn3)ccc2F)CS1(=O)=O [Verubecestat (MK-8931)],92.7% and 98.7%,98.3,88.9,96.1,94.4,100,99.9,97.1
